The values below come from PubChem BioAssay (NCI).

Compounds without any hit were thinned out: in the full panel of roughly 83,000, 20% have a hit.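 How to read the values: 0–100, growth inhibition (40 = 60% inhibited); 0, no net growth; -100 to 0, cell death (-40 = 40% of starting cells died; -100 = all dead).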 Activity calls are given as the source filed them. The calls were made as follows: active = growth percent below 10; inactive = the rest.

For one assay, the system named is HCT-15 colon. Description: NCI-60 one-dose screen, 48 h (100 = growth as untreated, 0 = no growth, -100 = all killed). Conditions: 10 µM unless noted.
For the compound `O=C(CSc1nc2ccccc2c(=O)[nH]1)NCCN1CCCCC1`, the growth was 97.5% (inactive).

`Cn1cc(-c2nnc(N)nc2-c2c[nH]c3ccc(Br)cc23)c2cc(Br)cnc21`: the growth is 22.4% (inactive).

`O=C(O)Cn1c(O)c(/C=C2/C=c3cc4c(cc3=NC2=O)OCCO4)sc1=S`: the growth is 98.5% (inactive).

Consider `N/C(=N\c1nc2ccccc2s1)NC(=O)Nc1ccc(Cl)cc1Cl`, for which the growth was -25.7% (active).

In the case of `Cc1ccc(-c2nc(C#N)c(S(=O)(=O)N3CCN(S(=O)(=O)c4ccccc4)CC3)o2)cc1`, the growth was -85.8% (active).

`COc1cccc(-c2nc(Nc3ccc(S(N)(=O)=O)cc3)c3ccccc3n2)c1`: the growth was 5.48% (active).

With `COc1ccc(/C=C/c2nc3ccccc3n3c(-c4ccc(Cl)cc4)nnc23)cc1`, the growth was 93.3% (inactive).

With `CNS(=O)(=O)c1ccc(Nc2ccc(C(F)(F)F)cc2)c(-c2cn(C)cn2)c1`, the growth was 34.5% (inactive).

As to `CCS(=O)(=O)N1CCCC(C(=O)Nc2nc3ccc(NC(=O)c4ccc(F)c(OC)c4F)cc3s2)C1` (stereo not drawn), the growth was 51% (inactive).

On to `C#CCOc1cc(N(CC)CC)ccc1C(C(=O)NC(C)(C)C)N(C(=O)C1CCc2cc(F)ccc2O1)c1cc(C)cc(C)c1` (stereo not drawn), for which the growth is 31.9% (inactive).

Turning to `C#CCOc1ccc(/C=N/Nc2nc(-c3ccc(Cl)cc3)cs2)cc1OC`, the growth is 45.7% (inactive).

As to `O=C(COc1ccc2c(c1)CCCC(=O)N2)NCc1ccccc1`, the growth is 42% (inactive).

For `CN(C)c1nc(NCCNS(=O)(=O)c2ccc(C3=Nc4c(N)nc(N)nc4NC(c4ccccc4)C3)cc2)nc(Nc2ccc(F)cc2)n1` (stereo not drawn), the growth is 37.4% (inactive).

Consider `CC1(C)CC[C@]2(C(=O)O)CC[C@]3(C)C(=CCC4[C@@]5(C)C[C@@H](O)[C@@H]6OC(c7ccccc7F)OC[C@@]6(C)C5CC[C@]43C)C2C1` (stereo partly drawn), for which the growth was 5.25% (active).

As for `Cc1cccc(-c2nc(Nc3ccc(C)c(S(N)(=O)=O)c3)c3ccccc3n2)c1`, the growth is -19.4% (active).

Regarding `COC(=O)C[C@](O)(CCCC(C)(C)O)C(=O)O[C@H]1C(OC)=C[C@@]23CCCN2CCc2cc4c(cc2[C@@H]13)OCO4`, the growth is 0.83% (active).

On to `Cn1cc(-c2cc(N)n3nc(-c4cn(C)c5ccccc45)cc3n2)c2cc(Cl)ccc21`, for which the growth is -78.3% (active).

Turning to `CC1(C)CC[C@]2(C(=O)O)CC[C@]3(C)C(=CCC4[C@@]5(C)C[C@@H](O)[C@@H]6OC(c7ccco7)OC[C@@]6(C)C5CC[C@]43C)C2C1` (stereo partly drawn), the growth was 20.7% (inactive).

In the case of `Cn1cc(-c2cc3nc(-c4c[nH]c5ccc(Cl)cc45)cc(N)n3n2)c2ccccc21`, the growth was -86.2% (active).

In the case of `COc1ccc(Cc2nn(CC(=O)N/N=C/c3ccc(F)cc3)c(=O)c3c(C)noc23)cc1`, the growth is 67.2% (inactive).

Regarding `COc1cc2nc(SCc3ccccc3)n(-c3ccc(Cl)cc3)c(=O)c2cc1OC`, the growth is 33.6% (inactive).

Consider `Cc1cccc(-c2nc(Nc3cccc(S(N)(=O)=O)c3)c3ccccc3n2)c1`, for which the growth was 9.69% (active).

For the compound `COc1ccc2[nH]cc(-c3nnc(N)nc3-c3cn(C)c4ncc(Br)cc34)c2c1`, the growth was 68.5% (inactive).

With `CCN(CC)c1ccc(/C=N/Nc2nc(-c3ccc(C)cc3)cs2)c(O)c1`, the growth was 67.2% (inactive).

With `N/C(=N\c1nc2ccccc2s1)NC(=O)Nc1ccccc1Br`, the growth is -4.76% (active).

For another assay, the system named is HT29 colon. Described as above. The note with it: 10 µM unless noted.
Consider `Cc1ccc(S(=O)(=O)c2nc(S(=O)(=O)c3ccc(C)cc3)c(Cl)s2)cc1`, for which the growth is -77.5% (active).

As to `CCCCSc1nc(Nc2ccc(C(C)=O)cc2)c(C#N)c(-c2ccc(OC)cc2)n1`, the growth is 78.5% (inactive).

Turning to `CCOC(=O)C1=C(N)N(c2ccccc2)C2=C(C(=O)CC(C)(C)C2)C1c1ccc([N+](=O)[O-])cc1` (stereo not drawn), the growth is 99.4% (inactive).

Consider `Cc1cccc(Nc2nc3ccccc3nc2/C=C/c2ccc(F)cc2)c1`, for which the growth was 86.4% (inactive).

`Cc1cccc(NC(=O)CN2CCN(c3ncnc4c3cnn4-c3ccccc3)CC2)c1`: the growth was 76.1% (inactive).

Regarding `Cn1cc(-c2cc3nc(-c4c[nH]c5ccc(Br)cc45)cc(N)n3n2)c2ccccc21`, the growth is -83.1% (active).

Turning to `C#CCOc1ccc(/C=N/Nc2nc(-c3cc4cc(OC)ccc4oc3=O)cs2)cc1OC`, the growth is 29.2% (inactive).

With `CC1(C)CC[C@]2(C(=O)O)CC[C@]3(C)C(=CCC4[C@@]5(C)C[C@@H](O)[C@@H]6OC(c7ccc(F)cc7)OC[C@@]6(C)C5CC[C@]43C)C2C1` (stereo partly drawn), the growth is 25.4% (inactive).

With `O=C(NN1C(=O)/C(=C/C=C/c2ccc([N+](=O)[O-])o2)SC1=S)c1cccc(O)c1`, the growth is -67.2% (active).

Regarding `Cc1ccc(C(=O)NN2C(=O)/C(=C/C=C/c3ccc([N+](=O)[O-])o3)SC2=S)cc1`, the growth was -74.3% (active).

Consider `N/C(=N\c1nc2ccccc2s1)NC(=O)Nc1c(Cl)cccc1Cl`, for which the growth was 8.87% (active).

With `O=C(CN1C(=O)/C(=C/c2ccccc2Cl)SC1=S)N1CCOCC1`, the growth was 96.4% (inactive).

As to `CN(C)c1nc(NCCNS(=O)(=O)c2ccc(C3=Nc4c(N)nc(N)nc4NC(c4ccc(C(F)(F)F)cc4)C3)cc2)nc(Nc2ccc(F)cc2)n1` (stereo not drawn), the growth is -69.6% (active).

`O=C(CSc1nc2ccccc2c(=O)[nH]1)NCCN1CCCCC1`: the growth was 108% (inactive).

In the case of `Cn1cc(-c2nnc(N)nc2-c2c[nH]c3ccc(Br)cc23)c2cc(Br)cnc21`, the growth was 16.6% (inactive).

`O=C(O)Cn1c(O)c(/C=C2/C=c3cc4c(cc3=NC2=O)OCCO4)sc1=S`: the growth was 119% (inactive).

Turning to `N/C(=N\c1nc2ccccc2s1)NC(=O)Nc1ccc(Cl)cc1Cl`, the growth is -90.1% (active).

As to `Cc1ccc(-c2nc(C#N)c(S(=O)(=O)N3CCN(S(=O)(=O)c4ccccc4)CC3)o2)cc1`, the growth was -56% (active).

Regarding `COc1cccc(-c2nc(Nc3ccc(S(N)(=O)=O)cc3)c3ccccc3n2)c1`, the growth is 13.8% (inactive).

As to `COc1ccc(/C=C/c2nc3ccccc3n3c(-c4ccc(Cl)cc4)nnc23)cc1`, the growth was 102% (inactive).

Take `CNS(=O)(=O)c1ccc(Nc2ccc(C(F)(F)F)cc2)c(-c2cn(C)cn2)c1`: the growth is 49.6% (inactive).

With `CCS(=O)(=O)N1CCCC(C(=O)Nc2nc3ccc(NC(=O)c4ccc(F)c(OC)c4F)cc3s2)C1` (stereo not drawn), the growth is 69.2% (inactive).

As to `C#CCOc1cc(N(CC)CC)ccc1C(C(=O)NC(C)(C)C)N(C(=O)C1CCc2cc(F)ccc2O1)c1cc(C)cc(C)c1` (stereo not drawn), the growth is 40.4% (inactive).

As to `C#CCOc1ccc(/C=N/Nc2nc(-c3ccc(Cl)cc3)cs2)cc1OC`, the growth is 69.3% (inactive).

With `O=C(COc1ccc2c(c1)CCCC(=O)N2)NCc1ccccc1`, the growth is 103% (inactive).

On to `CN(C)c1nc(NCCNS(=O)(=O)c2ccc(C3=Nc4c(N)nc(N)nc4NC(c4ccccc4)C3)cc2)nc(Nc2ccc(F)cc2)n1` (stereo not drawn), for which the growth is 18.3% (inactive).

For the compound `CC1(C)CC[C@]2(C(=O)O)CC[C@]3(C)C(=CCC4[C@@]5(C)C[C@@H](O)[C@@H]6OC(c7ccccc7F)OC[C@@]6(C)C5CC[C@]43C)C2C1` (stereo partly drawn), the growth is 2.5% (active).

Regarding `Cc1cccc(-c2nc(Nc3ccc(C)c(S(N)(=O)=O)c3)c3ccccc3n2)c1`, the growth is 18% (inactive).

Regarding `COC(=O)C[C@](O)(CCCC(C)(C)O)C(=O)O[C@H]1C(OC)=C[C@@]23CCCN2CCc2cc4c(cc2[C@@H]13)OCO4`, the growth is -48.3% (active).

Turning to `Cn1cc(-c2cc(N)n3nc(-c4cn(C)c5ccccc45)cc3n2)c2cc(Cl)ccc21`, the growth was -67.2% (active).

In the case of `CC1(C)CC[C@]2(C(=O)O)CC[C@]3(C)C(=CCC4[C@@]5(C)C[C@@H](O)[C@@H]6OC(c7ccco7)OC[C@@]6(C)C5CC[C@]43C)C2C1` (stereo partly drawn), the growth is 21.3% (inactive).

In the case of `Cn1cc(-c2cc3nc(-c4c[nH]c5ccc(Cl)cc45)cc(N)n3n2)c2ccccc21`, the growth was -80.7% (active).

`COc1ccc(Cc2nn(CC(=O)N/N=C/c3ccc(F)cc3)c(=O)c3c(C)noc23)cc1`: the growth is 74% (inactive).

As for `COc1cc2nc(SCc3ccccc3)n(-c3ccc(Cl)cc3)c(=O)c2cc1OC`, the growth is 45.4% (inactive).

For the compound `Cc1cccc(-c2nc(Nc3cccc(S(N)(=O)=O)c3)c3ccccc3n2)c1`, the growth is 38.4% (inactive).

For the compound `COc1ccc2[nH]cc(-c3nnc(N)nc3-c3cn(C)c4ncc(Br)cc34)c2c1`, the growth was 82.6% (inactive).

For `CCN(CC)c1ccc(/C=N/Nc2nc(-c3ccc(C)cc3)cs2)c(O)c1`, the growth was 83.5% (inactive).

Turning to `N/C(=N\c1nc2ccccc2s1)NC(=O)Nc1ccccc1Br`, the growth was -61.1% (active).
